HT1080-NT tox = kills 2HG-producing HT-1080-NT fibrosarcoma cells; HT-1080-NT fibrosarcoma viability, CellTiter-Glo ATP luminescence, 48 h; Potency, µM (highest dose often 46.1 µM), without a hit: at the highest dose activity, negative = less viability, actives largely listed as cytotoxic; 360,000 compounds, 1.6% hits;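 also: NT is the 2HG producing partner of a matched IDH1 knockdown line; 0% = DMSO-treated cells and -100% = media-only wells without cells; nearly all actives have a fitted effect of over 55% in size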
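Luminescent CellTiter-Glo readout after 48 hours of compound exposure at 37 degrees C defined viability of HT-1080-NT cells. Activity was normalized to DMSO wells and cell-free media wells; concentration-response curves were fitted and assigned curve classes.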
HepG2 viability = counter-screen for TGF-b inhibitors: cytotoxicity in HepG2 cells. HepG2 CAGA-GFP viability, ATP luminescence, 18 h. Potency, µM (highest dose often 46.1 µM), for the others: at the top dose activity change, negative = cytotoxicity, actives largely listed as cytotoxic. 410,000 compounds, 0.76% hits. AID 588856
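HepG2 CAGA-GFP cells (1000/well, DMEM with 1% FBS) received compound, then TGF-beta at 500 pg/mL final, and were incubated 18 hours at 37 degrees C. Viability was read by CellTiter-Glo luminescence. Media-only wells were set as complete cell-killing and DMSO as no toxicity.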
DT40 TDP1 no CPT = qHTS for Inhibitors of human tyrosyl-DNA phosphodiesterase 1 (TDP1): qHTS in cells in absence of CPT; DT40 Tdp1-/- hTDP1 cells, no CPT, ATP luminescence, 48 h; Potency, µM (titrated, usually from 46.2 µM), for the others: at the top dose activity change, negative = growth inhibition, most hits filed as inhibitors; 420,000 compounds, 15% hits; AID 686978, 2013; also: % is scaled to controls: 0 for no effect and ±100 for the full control effect; nearly all actives have a fitted effect of over 55% in size
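Growth kinetics read by CellTiter-Glo luminescence after ≥48 hr at 37 °C. Cells: DT40 Tdp1-/- stably carrying human TDP1, 400 per well, compound exposure in the absence of CPT (DMSO vehicle).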
TGFb inhibitor = blocks TGF-b signaling | HepG2 CAGA-GFP TGF-b/SMAD3 reporter, GFP fluorescence, 18 h; TGF-beta stimulated, 500 pg/mL final | Potency, µM (doses to about 46.1 µM), inactives show top-dose activity, negative = inhibition, hits mostly inhibitors | 410,000 compounds, 1.2% hits; also: % is scaled to controls: 0 for no effect and ±100 for the full control effect; nearly all actives have a fitted effect of over 65% in size
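Using HEPG2 CAGA-GFP reporter cells at 1000 cells/well, we pinned test compounds, stimulated with recombinant TGF-beta (500 pg/mL final) and measured total well GFP after 18 h.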
TDP1 cell CPT = growth inhibition of DT40 Tdp1-/-;hTDP1 cells with camptothecin (screen for TDP1 inhibitors); chicken DT40 Tdp1-/-;hTDP1 cells + 20 nM CPT, ATP luminescence, 48 h; Potency, µM (highest dose often 46.2 µM), without a hit: at the top dose activity change, negative = growth inhibition, most hits filed as inhibitors; 420,000 compounds, 12% hits; also: % is scaled to controls: 0 for no effect and ±100 for the full control effect; nearly all actives have a fitted effect of over 55% in size
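Chicken DT40 Tdp1-/- cells stably complemented with human TDP1 were seeded at 400 cells/well in medium containing 20 nM camptothecin, exposed to pin-transferred compounds, and grown at 37 °C for at least 48 hr. Viability was read as ATP luminescence.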
HT1080 IDH1KD tx = HT-1080 IDH1 knockdown cell toxicity (counter line); 360,000 compounds, 2% hits; HT-1080 IDH1 knockdown viability, ATP luminescence, 48 h; Potency, µM (series often up to 46.1 µM), for the others: at the highest dose activity, negative = toxicity, usual class: cytotoxic;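 also: 0% = DMSO wells and -100% = cell-free medium wells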
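% activity derives from luminescence (CellTiter-Glo), normalised to DMSO and no-cell wells. HT-1080-IDH1KD cells, 750/well, had 48 h compound exposure at 37 °C.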
An asterisk follows results filed as active; ! = not confirmed by another sample; [ ] = remark or other dose. The list is not random: actives were taken first. Their share in the collection is about 17%. Calls follow the shape of the dose curve; as a rule, active = well fitted curve in the direction sought with a large enough effect; inconclusive = small, poorly fitted or top-dose-only effect, or another doubt; inactive = no such curve, though single readings can be large; an effect the other way counts as inactive or inconclusive. Potency is read from the fitted curve at half-maximal effect.

Screening Cn1nnc(NC(=O)COc2ccc(C3CCCCC3)cc2)n1 returned HT1080-NT tox -3%, HepG2 viability -4%, DT40 TDP1 no CPT -8%, TGFb inhibitor -8%, TDP1 cell CPT -1% and HT1080 IDH1KD tx -15%.
For Cc1ccc(N2C(=O)CS(=O)(=O)C23C(=O)N(Cc2ccccc2F)c2ccccc23)cc1Cl (stereo not drawn) the results were HepG2 viability -8%, DT40 TDP1 no CPT inconclusive, TGFb inhibitor 0% and TDP1 cell CPT 15µM*.
`O=C(/C=C/c1ccccc1)Nc1ccc(CN2CCOCC2)cc1` gave HT1080-NT tox 3%, HepG2 viability -5%, DT40 TDP1 no CPT inconclusive, TGFb inhibitor -5%, TDP1 cell CPT inconclusive and HT1080 IDH1KD tx 7%.
`O=C(O)c1ccccc1C(=O)Nc1ccc(-n2nc(C(F)(F)F)cc2C(F)(F)F)cc1` gave HT1080-NT tox -14%, HepG2 viability 0%, DT40 TDP1 no CPT 10%, TGFb inhibitor inconclusive, TDP1 cell CPT 15% and HT1080 IDH1KD tx 2%.
For COC(=O)c1ccc2c(=O)n(CCCCCC(=O)NCCNC(C)=O)c(=O)[nH]c2c1 the results were HT1080-NT tox 1%, HepG2 viability -1%, DT40 TDP1 no CPT -4%, TGFb inhibitor -5%, TDP1 cell CPT inconclusive and HT1080 IDH1KD tx -2%.
For COc1cc(OC)cc(-c2c(Sc3ccccc3)c3cc(-c4ccc(OC)c(F)c4)ccc3n2C)c1 the results were HT1080-NT tox -3%, DT40 TDP1 no CPT -7%, TDP1 cell CPT -9% and HT1080 IDH1KD tx 4%.
O=C(Cc1ccccc1F)Nc1cc(S(=O)(=O)N2CCCCC2)ccc1N1CCOCC1 was read as HT1080-NT tox -1%, HepG2 viability 0%, DT40 TDP1 no CPT 16µM*, TGFb inhibitor 4%, TDP1 cell CPT 21µM* and HT1080 IDH1KD tx 1%.
CC12CCC(C(=O)OC3CCCCC3)(OC1=O)C2(C)C (stereo not drawn) was read as HT1080-NT tox -1%, HepG2 viability -1%, DT40 TDP1 no CPT 21%, TGFb inhibitor -18%, TDP1 cell CPT -3% and HT1080 IDH1KD tx 0%.
Cc1ccc(C)c(N(CC(=O)N2CCCC2)S(C)(=O)=O)c1 was read as HT1080-NT tox -2%, HepG2 viability -8%, DT40 TDP1 no CPT 4%, TGFb inhibitor -8%, TDP1 cell CPT 4% and HT1080 IDH1KD tx 3%.
Screening COc1ccc(CN2C(=O)Cc3c2nc(N)c2c(N)nc(N4CCOCC4)c(C#N)c32)cc1 returned HT1080-NT tox -3%, HepG2 viability 13%, DT40 TDP1 no CPT 21µM*, TGFb inhibitor 8%, TDP1 cell CPT 15µM* and HT1080 IDH1KD tx 8%.
`O=c1c(S(=O)(=O)c2ccccc2)cn(Cc2ccccc2)c2cc(N3CCCC3)c(F)cc12` gave HepG2 viability 3%, DT40 TDP1 no CPT 0%, TGFb inhibitor 1% and TDP1 cell CPT -5%.
COc1cccc(OCc2cc(C3Nc4ccccc4C(=O)N3c3ccccc3)ccc2OC)c1 (stereo not drawn) was read as HepG2 viability -2%, DT40 TDP1 no CPT 13µM*, TGFb inhibitor 4% and TDP1 cell CPT 10µM*.
Screening Cc1c(CCC(=O)NCCC(=O)O)c(=O)oc2c(C)c3oc4c(c3cc12)CCCC4 returned HT1080-NT tox 1%, HepG2 viability -25%, DT40 TDP1 no CPT 2%, TGFb inhibitor -2%, TDP1 cell CPT 5% and HT1080 IDH1KD tx 0%.
CC(C)N(c1ccccc1)c1ccc(NC(=O)C2CCCO2)cc1 (stereo not drawn) was read as HT1080-NT tox 14%, HepG2 viability -5%, DT40 TDP1 no CPT 16µM*, TGFb inhibitor inconclusive, TDP1 cell CPT inconclusive and HT1080 IDH1KD tx -1%.
`CCN(CC)C(=O)Cn1c(=O)n(CC2CCC(C(=O)NC)CC2)c(=O)c2sccc21` (stereo not drawn) gave HepG2 viability 10%, DT40 TDP1 no CPT -14%, TGFb inhibitor 24% and TDP1 cell CPT -14%.
COC(=O)C1CCN(Cc2ccc3c(c2)CN(C(=O)c2cc(-c4ccc(C)o4)[nH]n2)CCO3)CC1 was read as DT40 TDP1 no CPT inconclusive and TDP1 cell CPT 0.082µM*.
For O=C(Nc1cccnc1)c1ccccc1Oc1ccccc1 the results were HT1080-NT tox 3%, HepG2 viability -21%, DT40 TDP1 no CPT -16%, TGFb inhibitor 6%, TDP1 cell CPT -18% and HT1080 IDH1KD tx -2%.
Screening O=C(Cn1ncc(Cl)c(Cl)c1=O)c1ccc2c(c1)OCCO2 returned HT1080-NT tox inconclusive, HepG2 viability -82%, DT40 TDP1 no CPT 23µM*, TGFb inhibitor -19%, TDP1 cell CPT 16µM* and HT1080 IDH1KD tx inconclusive.
`CCC(C)(C)C1CCc2[nH]nc(C(=O)NCCN3CCOCC3)c2C1` (stereo not drawn) gave HT1080-NT tox 6%, HepG2 viability -2%, DT40 TDP1 no CPT inconclusive, TGFb inhibitor inconclusive, TDP1 cell CPT inconclusive and HT1080 IDH1KD tx 9%.
Screening CC(=O)Nc1cccc(-c2ccnc3c2CC(C)(C(=O)NCc2ccc(F)c(F)c2)O3)c1 (stereo not drawn) returned HT1080-NT tox inconclusive, HepG2 viability -22%, DT40 TDP1 no CPT 3.7µM*, TGFb inhibitor -11%, TDP1 cell CPT 3.7µM* and HT1080 IDH1KD tx inconclusive.
